An excerpt weighted towards active compounds, which were near 11% of everything screened.
NIH3T3 tox: kills NIH 3T3 cells. NIH 3T3 viability, CellTiter-Glo ATP luminescence, 48-72 h. 94,000 tested, 4.3% active. Potency, µM (doses to about 96.7 µM), for the others: at the highest dose activity change, negative = cytotoxicity, most hits filed as inhibitors; active = well fitted curve in the direction sought with a large enough effect; inconclusive = small, poorly fitted or top-dose-only effect, or another doubt; inactive = no such curve, though single readings can be large; an effect the other way counts as inactive or inconclusive; note: % is set by controls: 0 for no effect and ±100 for the full control effect; nearly all actives have a fitted effect of over 55% in size
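Viability of NIH 3T3 cells after 48 or 72 hr compound treatment at 37 °C was assessed by CellTiter-Glo, with luminescence imaged following a 10 min room-temperature step.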
FLuc inh: blocks purified firefly luciferase enzyme activity | P08659 | purified P. pyralis luciferase, luminescence, biochemical | AID 1347043 | Potency, µM (top dose mostly 115 µM), most hits filed as inhibitors | 76,000 tested, 2.5% active; active = well fitted curve in the direction sought with a large enough effect; inconclusive = small, poorly fitted or top-dose-only effect, or another doubt; inactive = no such curve, though single readings can be large; an effect the other way counts as inactive or inconclusive; note: % is set by controls: 0 for no effect and ±100 for the full control effect; nearly all actives have a fitted effect of over 65% in size
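FLuc 10nM, D-luciferin 10uM, ATP 10uM, Mg acetate 10mM, Tris acetate pH 7.5, Tween/BSA; cpd qHTS; enzyme added last; CCD luminescence.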
HEK cytotox: cytotoxic compounds in HEK 293 cells. Potency, µM (titrated, usually from 115 µM), for inactives: at the top dose activity change, negative = cytotoxicity, usual class: inhibitors. 94,000 tested, 6.6% active. AID 1345083. HEK 293 viability, ATP luminescence (CellTiter-Glo), 48-72 h; active = well fitted curve in the direction sought with a large enough effect; inconclusive = small, poorly fitted or top-dose-only effect, or another doubt; inactive = no such curve, though single readings can be large; an effect the other way counts as inactive or inconclusive; note: % is set by controls: 0 for no effect and ±100 for the full control effect; nearly all actives have a fitted effect of over 60% in size
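ATP-coupled CellTiter-Glo luminescence served as viability read-out, recorded 10 min after reagent addition at room temperature. HEK 293 cells, 250 cells/well, had been incubated with pintool-transferred compound for 48 or 72 hr at 37 degree Celsius.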
hNpr1 antagonist: antagonists of human natriuretic peptide receptor Npr1; P16066; HEK293 hNpr1 GloSensor cGMP, ANP-stimulated luminescence; Potency, µM (series often up to 46.3 µM), inactives show at the top dose activity change, negative = inhibition, hits mostly inhibitors; 76,000 tested, 1.6% active; note: % is set by controls: 0 for no effect and ±100 for the full control effect; nearly all actives have a fitted effect of over 60% in size
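Compound pre-incubated 30 min at room temperature on GloSensor-loaded HEK293 cells stably carrying hNpr1 and the pGS-40F cGMP biosensor. Stimulation uses hNppA at 0.1 nM final; luminescence is taken at baseline and 20 min post-agonist.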
NPR1 antag cnf: confirmation of human Npr1 natriuretic peptide receptor antagonists. shares compounds with hNpr1 antagonist. Potency, µM (titrated, usually from 57.6 µM), inactives show at the top dose activity change, negative = inhibition, most hits filed as inhibitors. HEK293 hNpr1 cGMP GloSensor luminescence, ANP-stimulated. 1,400 tested, 76% active; note: nearly all actives have a fitted effect of over 70% in size
NPR2 antag: hNpr2 antagonism, selectivity versus Npr1. shares compounds with hNpr1 antagonist. HEK293 hNpr2 GloSensor cGMP luminescence, CNP-stimulated. Potency, µM (series often up to 57.6 µM), for the others: at the highest dose activity change, negative = inhibition, usual class: inhibitors. 1,400 tested, 67% active. AID 1347046; note: nearly all actives have a fitted effect of over 70% in size
Target sequence (P20594 whole entry, looked up): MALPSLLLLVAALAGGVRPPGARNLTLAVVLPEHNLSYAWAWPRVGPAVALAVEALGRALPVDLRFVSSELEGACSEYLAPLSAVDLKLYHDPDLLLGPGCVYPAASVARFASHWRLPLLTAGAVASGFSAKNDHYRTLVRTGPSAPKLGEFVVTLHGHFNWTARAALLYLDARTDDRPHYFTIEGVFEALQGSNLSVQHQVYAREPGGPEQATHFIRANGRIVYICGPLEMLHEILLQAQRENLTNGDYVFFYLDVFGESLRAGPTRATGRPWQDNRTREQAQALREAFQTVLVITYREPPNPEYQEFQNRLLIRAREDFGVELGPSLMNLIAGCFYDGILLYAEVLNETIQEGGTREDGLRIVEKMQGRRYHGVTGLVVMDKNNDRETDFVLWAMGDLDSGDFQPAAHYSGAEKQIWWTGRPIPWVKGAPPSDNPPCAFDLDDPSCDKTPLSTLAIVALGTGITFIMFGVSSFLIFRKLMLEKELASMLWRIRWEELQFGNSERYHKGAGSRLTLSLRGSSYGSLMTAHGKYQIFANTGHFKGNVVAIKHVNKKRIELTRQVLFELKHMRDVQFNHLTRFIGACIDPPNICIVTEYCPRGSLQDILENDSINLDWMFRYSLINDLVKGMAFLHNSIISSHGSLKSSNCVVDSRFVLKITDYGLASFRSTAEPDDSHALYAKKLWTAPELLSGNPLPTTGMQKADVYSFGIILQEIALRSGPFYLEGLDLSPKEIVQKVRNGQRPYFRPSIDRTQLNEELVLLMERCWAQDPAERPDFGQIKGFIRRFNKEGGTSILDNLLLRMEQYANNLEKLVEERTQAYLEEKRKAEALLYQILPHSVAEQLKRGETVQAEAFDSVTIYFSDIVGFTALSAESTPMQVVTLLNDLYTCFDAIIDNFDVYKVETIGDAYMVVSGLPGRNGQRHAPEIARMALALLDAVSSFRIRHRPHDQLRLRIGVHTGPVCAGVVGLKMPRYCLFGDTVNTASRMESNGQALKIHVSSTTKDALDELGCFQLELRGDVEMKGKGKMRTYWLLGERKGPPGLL
FLuc counter: inhibits firefly luciferase, false Npr1 antagonist flag; purified FLuc enzyme, luminescence, Km substrate; Potency, µM (doses to about 57.6 µM), inactives show at the highest dose activity change, negative = inhibition, actives largely listed as inhibitors; 1,400 tested, 0.7% active; shares compounds with hNpr1 antagonist; AID 1347047; active = well fitted curve in the direction sought with a large enough effect; inconclusive = small, poorly fitted or top-dose-only effect, or another doubt; inactive = no such curve, though single readings can be large; an effect the other way counts as inactive or inconclusive; note: 0% is about no effect
GloSensor ctrl: counter-screen for Npr1 antagonists: GloSensor control cell line; shares compounds with hNpr1 antagonist; HEK293 GloSensor cGMP, SNP-stimulated, luminescence; Potency, µM (top dose mostly 57.6 µM), without a hit: at the highest dose activity change, negative = inhibition, actives largely listed as inhibitors; 1,400 tested, 69% active; note: % is set by controls: 0 for no effect and ±100 for the full control effect; nearly all actives have a fitted effect of over 70% in size
* = called active by the depositor; i = inactive; ? = inconclusive; · = no result shown; ! = not confirmed by another sample; [ ] = dose if it differs, or a comment. Unless noted, calls come from the whole dose curve. Potency is the fitted concentration of half-maximal effect.

SMILES | NIH3T3 tox | FLuc inh | HEK cytotox | hNpr1 antagonist | NPR1 antag cnf | NPR2 antag | FLuc counter | GloSensor ctrl
COc1ccccc1-c1ccc(CN2CCCC(c3nc4ccc(C)cc4c(=O)[nH]3)C2)cc1 (centres undefined) | 28µM*! | i | 18µM* | ? | ? | ? | 2% | ?
O=C(c1ccsc1)N1CCC2(CC1)NC(=O)N(Cc1ccccc1)C2=O | ? | i | -26% | -10% | · | · | · | ·
Fc1cccc(CN2CCC(Oc3ccc(-c4noc(C5CC5)n4)cc3)C2)c1 (centres undefined) | ? | i | ? | 20µM* | 27µM* | ? | 0% | ?
COc1ccc(-c2ccc(C(=O)NCCc3ccc(F)cc3)cc2)nn1 | -12% | · | -27% | · | · | · | · | ·
CC(=O)c1cccc(NC(=O)O[C@@H]2CO[C@H]3[C@@H]2OC[C@@H]3NC(=S)Nc2cccc3ccccc23)c1 | ? | i | ? | 8.9µM* | 12µM* | 17µM* | 0% | 14µM*
O=S(=O)(CCNc1cc(C2CC(O)C2)ncn1)c1ccc(F)cc1 (centres undefined) | 5% | i | i | -3% | · | · | · | ·
COc1cccc(N2CCN(c3nc(C(=O)NCc4ccncc4)cs3)CC2)c1 | ? | i | 35µM* | ? | 27µM* | 22µM* | -18% | 27µM*
CN(C)C(=O)c1ccc(-c2ncc3c(n2)OCCN(Cc2ccccc2)C3=O)cc1 | -21%[138 µM] | i | ? | 1%[70.6 µM] | · | · | · | ·
CCOc1cc2c(cn1)NCCN(Cc1ccncc1Cl)C2 | ? | i | ? | 35µM* | 31µM* | ? | 4%[86.2 µM] | 40µM*
COc1ccc(NC(=O)Cn2c(N(C)Cc3ccccc3)nc(C)cc2=O)cc1 | ? | i | 45µM* | 11µM* | 19µM* | ? | -2% | 15µM*
O=c1[nH]c(C2CCCN(Cc3ccc(-c4cccs4)cc3)C2)nc2ccc(F)cc12 (centres undefined) | ? | i | 40µM* | 16µM* | 24µM* | 27µM* | 1% | 31µM*
COc1ccc(C(C)NC(=O)c2ccc(Cn3ccn4nc5c(c4c3=O)CCCC5)cc2)cc1OC (centres undefined) | ? | i | ? | ? | · | · | · | ·
Cc1cnc(C(=O)N2CC(Cn3c(C)cnc3-c3ccncc3)C2)cn1 | -1% | · | i | · | · | · | · | ·
O=C(NCc1ccc(F)cc1F)C1CCN(C(=O)c2ncn3c2COC(c2ccc(F)cc2)C3)CC1 (centres undefined) | -17% | ? | -9% | -12% | · | · | · | ·
COc1ccc(NC(=O)c2ccc3c(c2)NC(C)(COCC2CC2)CO3)cn1 (centres undefined) | ? | ? | ? | -20%[70.6 µM] | · | · | · | ·
Cc1cc(NC(=O)Cn2c(-c3cccc(Cl)c3)nc(C)c(CCO)c2=O)no1 | ? | i | ? | -1% | · | · | · | ·
Cc1cc(Cl)ccc1-c1ccc(CNC2CN(C(=O)OC(C)(C)C)C2)cc1 | ? | · | ? | · | 22µM* | 22µM* | -1% | 19µM*
CSc1nccc(N2CCC3(CC2)CC(=O)N(CC(C)C)C3)n1 | ? | i | ? | 7.1µM* | 6.9µM* | 11µM* | -1% | 5.4µM*
Cn1cccc1CN1CCC2(CC1)CC(=O)c1ccccc1O2 | ? | ? | ? | -28%[70.6 µM] | · | · | · | ·
O=C(Nc1cccc(C(F)(F)F)c1)c1nc2c(o1)CCN(Cc1ccccc1)CC2 | ? | i | ? | 0%[70.6 µM] | · | · | · | ·
Cc1cccc(-c2cnc3[nH]cc(CC(N)=O)c3c2)c1 | ? | i | ? | -26%[70.6 µM] | · | · | · | ·
COc1ccc(OCC2(C)COc3ccc(C(=O)Nc4ccc(OC)nc4)cc3N2)cc1 (centres undefined) | ? | i | 56µM* | 35µM* | 35µM* | 40µM* | -12%[86.2 µM] | 35µM*
O=C(C1CCC1)N1CCC(n2cc(-c3nc(-c4ccccc4)no3)nn2)CC1 | ? | i | ? | ? | 24µM* | 24µM* | -12% | 22µM*
Clc1cnccc1CN1CCNc2cnc(-c3ccccc3)cc2C1 | ? | i | ? | 28µM* | 31µM* | 35µM* | -1%[86.2 µM] | 31µM*
CC(C)c1cc(C(=O)NC2CCN(c3ncccc3C#N)CC2)n(C)n1 | ? | i | ? | 7.1µM* | 8.6µM* | 12µM* | 1% | 7.7µM*
SMILES | NIH3T3 tox | FLuc inh | HEK cytotox | hNpr1 antagonist | NPR1 antag cnf | NPR2 antag | FLuc counter | GloSensor ctrl
CCCC1=Nc2cc(C(=O)NCCc3ccc(OC)c(OC)c3)ccc2Sc2ccccc21 | ? | i | ? | ? | ? | ? | 1% | ?
COc1ccc(-c2noc(CC3CCN(C(=O)Cc4ccccc4Cl)CC3)n2)cc1 | ? | i | ? | 10µM* | 17µM* | 22µM* | 1% | 19µM*
CCn1c2c(c(=O)n1-c1ccccc1)CCN(C(=O)c1ccc(Oc3ccccc3)cc1)C2 | ? | i | ? | 8.9µM* | 8.6µM* | 11µM* | 0% | 7.7µM*
O=C(c1cc(F)ccc1Cl)N1CCC(Cc2nc(-c3ccccc3)no2)CC1 | ? | i | 50µM* | 11µM* | 14µM* | 15µM* | -12% | 12µM*
COC(=O)CNC(=O)C1CCCN(Cc2cccc(-c3cccc(C)c3)c2)C1 (centres undefined) | ? | · | -21% | · | · | · | · | ·
Nc1nc(C2CC(O)C2)cc(N2CCC(Cc3ccc(F)cc3)CC2)n1 (centres undefined) | 16µM* | i | ? | 11µM* | 19µM* | 19µM* | 1% | 12µM*
COc1ccc(C(=O)N[C@H]2CC[C@]3(C)CCC([C@H](C)C(=O)N4CCCC4)[C@H](O)[C@H]3[C@@H]2C)cc1 (some centres undefined) | -27% | i | 2% | -7% | · | · | · | ·
Cc1ccccc1-c1cnc2[nH]cc(CC(=O)N3CCCC3)c2c1 | ? | i | 89µM* | 3.5µM* | 7.9µM* | 11µM* | -5%[86.2 µM] | 7µM*
CC(C)c1noc(CC2CCN(C(=O)c3ccc(F)cc3)CC2)n1 | -34% | i | ? | ? | ? | ? | -1% | ?
O=C(c1ccccc1)N1CCC(C(=O)N2CCC(N3CCCC3=O)CC2)CC1 | -2% | · | 5% | · | · | · | · | ·
CC1=C[C@@H](CNC(=O)COc2ccccc2)[C@H](C(C)C)C[C@H]1CC(=O)NCCN1CCOCC1 | -20% | i | -18% | -2% | · | · | · | ·

Screens from PubChem BioAssay.
